# Records with an inconclusive call do not appear. Calls of active or inactive are those of the source. Unless noted, how the calls were made is not given here.
# Columns and labels:
# [1] = circadian clock period modulators, cell-based, LOPAC library, luminescence reporter (AID 2774); settings: circadian reporter cells, at 7 µM, actives lie on both sides;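 further: values are relative to mean of DMSO wells on each plate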
# [2] = hESC survival regulators, cell-based (AID 493140); settings: human embryonic stem cell survival screen; stronger effect = higher value;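 further: cells exposed to compounds for four days before counting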
# [3] = tested on: Hepatitis C virus NS3 helicase; assay: HCV NS3 helicase inhibitors, primary screen, biochemical, fluorescence polarization, LOPAC1280 library (AID 687035; in the data active means inhibition above about 37%); settings: Purified HCV NS3 helicase, Cy5-dT15 ssDNA binding fluorescence polarization; stronger effect = higher value; concentration not given here
# [4] = Cy5 fluorescence quenching or enhancement artefacts, artefact control for HCV NS3 helicase inhibitor project, biochemical, LOPAC1280 (AID 687037); settings: Cy5-DNA-NS3h complex fluorescence interference counterscreen
# [5] = growth inhibition of DIPG glioma cells, dose response, cell-based, SU-DIPG-IV, MIPE4.0, CellTiter-Glo, qHTS (AID 1347063; cut-off not given, nearly all actives have AC50 up to about 30 µM;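 further: compound exposure lasted 48 hours before the viability readout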); settings: SU-DIPG-IV viability, CellTiter-Glo ATP luminescence
# [6] = growth inhibition of DIPG glioma cells, dose response, cell-based, SU-DIPG-XIII, MIPE5.0, CellTiter-Glo, qHTS (AID 1347064; cut-off not given, nearly all actives have AC50 up to about 23 µM;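 on AC50: cells exposed to compound for 48 hours before the viability read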); settings: SU-DIPG-XIII viability, CellTiter-Glo ATP luminescence
# [7] = viability loss in pontine glioma line – cell-based, SU-DIPG-XXV, MIPE5.0, CellTiter-Glo, qHTS, dose response (AID 1347065; cut-off not given, nearly all actives have AC50 up to about 26 µM;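 further: cells exposed to compound for 48 hours before ATP readout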); settings: CellTiter-Glo ATP luminescence
# [8] = SU-DIPG-VI glioma cell viability, MIPE4.0 library, CellTiter-Glo luminescence, qHTS (AID 1347066; cut-off not given, nearly all actives have AC50 up to about 30 µM;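 further: cells exposed to compound for 48 hours before readout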); settings: CellTiter-Glo ATP luminescence
# [9] = JHH-DIPG-1 glioma cell viability, MIPE5.0 library, CellTiter-Glo luminescence, qHTS (AID 1347067; cut-off not given, nearly all actives have AC50 up to about 26 µM;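 further: cells exposed to compound for 48 hours before readout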); settings: JHH-DIPG-1 glioma viability, CellTiter-Glo ATP luminescence
# [10] = modifiers of HSF1 nuclear foci, imaging, Selleck Cancer Library (AID 1347162; in the data active means plate-normalised HSF1 focus index below about 0.46); settings: human cells, at 10 µM; SSMD: measured here: HSF1 foci SSMD mean; cell count: measured here: cell number; plate-normalised HSF1 focus index: stronger effect = lower value
# [11] = phospholipid biosynthesis inhibitors in animal cells, primary screen, cell-based, LOPAC library, screen 4 (AID 1347384); settings: phospholipid biosynthesis inhibition screen, at 10 µM
# [12] = molecular target: Mitogen-activated protein kinase 7 (Homo sapiens) (UniProt Q13164); assay: ERK5 transactivation activators in reporter cells, primary screen, cell-based, HTS (AID 1508626;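 active means luciferase signal above three times the same-plate solvent-only control wells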;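 further: luciferase driven by Gal4-ERK5 fusion binding five Gal4 sites before minimal TATA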); settings: HeLa Gal4-ERK5 transactivation, 18 h, at 5 µM, stronger effect = higher value
# Chain of Mitogen-activated protein kinase 7 (Homo sapiens) (Q13164 whole entry, looked up, the tested form may be a part): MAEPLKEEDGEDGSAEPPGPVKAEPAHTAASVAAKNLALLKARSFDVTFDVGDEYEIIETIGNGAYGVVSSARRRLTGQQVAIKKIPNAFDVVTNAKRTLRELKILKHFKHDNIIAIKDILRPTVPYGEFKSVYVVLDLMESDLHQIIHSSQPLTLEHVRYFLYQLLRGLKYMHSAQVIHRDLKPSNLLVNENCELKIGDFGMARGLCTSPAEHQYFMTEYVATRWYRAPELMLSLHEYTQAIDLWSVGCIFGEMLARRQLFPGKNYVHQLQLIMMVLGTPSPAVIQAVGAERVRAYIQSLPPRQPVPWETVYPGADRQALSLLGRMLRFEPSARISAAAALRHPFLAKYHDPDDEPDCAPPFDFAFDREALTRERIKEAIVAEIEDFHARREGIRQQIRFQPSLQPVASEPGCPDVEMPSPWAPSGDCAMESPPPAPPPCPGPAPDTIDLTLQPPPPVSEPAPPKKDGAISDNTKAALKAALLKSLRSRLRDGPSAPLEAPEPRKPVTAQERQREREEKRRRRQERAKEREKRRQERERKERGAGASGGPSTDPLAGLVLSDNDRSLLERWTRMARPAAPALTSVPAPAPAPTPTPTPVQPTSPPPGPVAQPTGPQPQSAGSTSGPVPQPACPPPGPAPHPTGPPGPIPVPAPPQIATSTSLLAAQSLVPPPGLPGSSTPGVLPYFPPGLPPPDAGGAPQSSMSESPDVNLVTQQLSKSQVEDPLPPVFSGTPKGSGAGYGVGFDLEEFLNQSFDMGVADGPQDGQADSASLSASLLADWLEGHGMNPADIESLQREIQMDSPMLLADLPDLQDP
structure (smiles),measurement,setting,value
CC1=C(/C=C/C(C)=C/C=C/C(C)=C/C(=O)Nc2ccc(O)cc2)C(C)(C)CCC1,period change,[1],-0.145 h (inactive)
same,survival,[2],116 (inactive)
same,inhibition,[3],-3% (inactive)
same,fluorescence ratio (interference),[4],1 (inactive)
same,AC50,[5],4.81 µM (active)
same,AC50,[6],16.6 µM (active)
same,AC50,[7],14.8 µM (active)
same,AC50,[8],9.59 µM (active)
same,AC50,[9],20.9 µM (active)
same,SSMD,[10],-4.16
same,cell count,[10],7280
same,plate-normalised HSF1 focus index,[10],0.851 (inactive)
same,outcome,[11],active
CN(C)CCCOc1nn(Cc2ccccc2)c2ccccc12,survival,[2],9 (inactive)
same,luciferase signal,[12],92 AU (inactive)
O=C(Nc1ccc(C(=O)O)c(O)c1)c1ccccc1,luciferase signal,[12],48 AU (inactive)
NC(=O)CCCCC1CCSS1 (stereo not drawn),luciferase signal,[12],44 AU (inactive)
CC[C@@H](CO)NCCN[C@@H](CC)CO,luciferase signal,[12],40 AU (inactive)
O=C(OOC(=O)c1ccccc1)c1ccccc1,luciferase signal,[12],104 AU (inactive)
OC1C(O)C(O)C(O)C(O)C1O (stereo not drawn),luciferase signal,[12],40 AU (inactive)
O=C1c2ccccc2C(=O)C1c1ccc(Br)cc1,luciferase signal,[12],56 AU (inactive)
COc1cc(C(=O)NCCCCCC(=O)O)cc(OC)c1OC,luciferase signal,[12],36 AU (inactive)
CC(O)Cn1cnc2c1c(=O)n(C)c(=O)n2C (stereo not drawn),survival,[2],7 (inactive)
same,luciferase signal,[12],104 AU (inactive)
CCOCC(O)COc1ccc(NC(=O)CC[S+](C)C)cc1 (stereo not drawn),outcome,[5],inactive
same,outcome,[6],inactive
same,outcome,[7],inactive
same,outcome,[8],inactive
same,outcome,[9],inactive
COc1cc(N)c(Cl)cc1C(=O)NC1CCN(CCCOc2ccc(F)cc2)CC1OC (stereo not drawn),survival,[2],0.75 (inactive)
NC(=O)c1cc[n+](CC2=C(C(=O)[O-])N3C(=O)[C@@H](NC(=O)Cc4cccs4)[C@H]3SC2)cc1,survival,[2],16 (inactive)
NC(=O)C1(N2CCCCC2)CCN(CCCC(=O)c2ccc(F)cc2)CC1,luciferase signal,[12],52 AU (inactive)
OCCc1ccccc1,luciferase signal,[12],108 AU (inactive)
CCOC(=O)c1ccc(O)cc1,luciferase signal,[12],64 AU (inactive)
CC1=C(C/C=C(\C)CCC[C@H](C)CCC[C@H](C)CCCC(C)C)C(=O)c2ccccc2C1=O,luciferase signal,[12],156 AU (inactive)
CC1(C)[C@@H]2CC[C@@]1(C)C(=O)C2,luciferase signal,[12],52 AU (inactive)
CCn1ccnc1CC1COc2ccccc2O1 (stereo not drawn),period change,[1],0.33 h (inactive)
same,inhibition,[3],-4% (inactive)
same,fluorescence ratio (interference),[4],1 (inactive)
same,outcome,[11],inactive
OC(CN1CCC(Cc2ccc(F)cc2)CC1)c1ccc(Cl)cc1 (stereo not drawn),inhibition,[3],-3% (inactive)
same,fluorescence ratio (interference),[4],1 (inactive)
same,outcome,[5],inactive
same,outcome,[8],inactive
same,outcome,[11],inactive
CCN1CCC[C@H]1CNC(=O)c1c(OC)ccc(Br)c1OC,survival,[2],12.3 (inactive)
CC[C@]1(O)C[C@H]2CN(CCc3c([nH]c4ccccc34)[C@@](C(=O)OC)(c3cc4c(cc3OC)N(C=O)[C@H]3[C@@](O)(C(=O)OC)[C@H](OC(C)=O)[C@]5(CC)C=CCN6CC[C@]43[C@@H]65)C2)C1,AC50,[6],0.332 µM (active)
same,AC50,[7],0.0295 µM (active)
same,AC50,[9],0.0295 µM (active)
same,luciferase signal,[12],72 AU (inactive)
Cn1ccc2cc3c(cc21)CCN3C(=O)Nc1cccnc1,period change,[1],0.355 h (inactive)
same,inhibition,[3],-3% (inactive)
same,fluorescence ratio (interference),[4],0.9 (inactive)
same,outcome,[5],inactive
same,outcome,[6],inactive
same,outcome,[7],inactive
same,outcome,[8],inactive
same,outcome,[9],inactive
same,outcome,[11],inactive
CN=C(NC#N)Nc1ccc(C2=NNC(=O)CC2C)cc1 (stereo not drawn),period change,[1],0.035 h (inactive)
COC(=O)[C@@H]1CC2=CC(=O)CC[C@]2(C)[C@@]23O[C@@H]2C[C@@]2(C)[C@@H](CC[C@@]24CCC(=O)O4)[C@H]13,outcome,[6],inactive
same,outcome,[8],inactive
same,outcome,[9],inactive
C1COC(NC(C2CC2)C2CC2)=N1,period change,[1],0.03 h (inactive)
same,survival,[2],19 (inactive)
same,inhibition,[3],0% (inactive)
same,fluorescence ratio (interference),[4],1 (inactive)
same,outcome,[6],inactive
same,outcome,[7],inactive
same,outcome,[8],inactive
same,outcome,[9],inactive
same,outcome,[11],inactive
COCCOC(=O)C1=C(C)NC(C)=C(C(=O)OC/C=C/c2ccccc2)C1c1cccc([N+](=O)[O-])c1 (stereo not drawn),inhibition,[3],-1% (inactive)
same,fluorescence ratio (interference),[4],1 (inactive)
same,outcome,[11],active
CC#C[C@]1(O)CC[C@H]2[C@@H]3CCC4=CC(=O)CCC4=C3[C@@H](c3ccc(N(C)C)cc3)C[C@@]21C,period change,[1],0.39 h (inactive)
same,survival,[2],27.7 (inactive)
same,inhibition,[3],-1% (inactive)
same,fluorescence ratio (interference),[4],0.9 (inactive)
same,AC50,[5],0.418 µM (active)
same,AC50,[7],29.5 µM (active)
same,AC50,[8],2.96 µM (active)
same,outcome,[11],inactive
same,luciferase signal,[12],36 AU (inactive)
CN(C(=O)c1c(O)c2ccccc2n(C)c1=O)c1ccccc1,outcome,[9],inactive
FC(F)(F)c1ccccc1-n1ccnc1,period change,[1],-0.115 h (inactive)
same,inhibition,[3],0% (inactive)
same,fluorescence ratio (interference),[4],1 (inactive)
same,outcome,[11],inactive
CN(C)C/C=C(/c1ccc(Br)cc1)c1cccnc1,period change,[1],-0.15 h (inactive)
same,survival,[2],24.8 (inactive)
same,inhibition,[3],1% (inactive)
same,fluorescence ratio (interference),[4],1 (inactive)
same,outcome,[11],inactive
Cc1ccc2c(c1)c1c3n2CCNC3CCC1 (stereo not drawn),survival,[2],11.2 (inactive)
CC[N+](CC)(CC)CCOc1ccc(/C=C/c2ccccc2)cc1,inhibition,[3],-3% (inactive)
same,fluorescence ratio (interference),[4],1 (inactive)
same,outcome,[11],inactive
COc1ccc2c(c1OC)C(=O)O[C@@H]2[C@H]1c2c(cc3c(c2OC)OCO3)CCN1C,period change,[1],-0.03 h (inactive)
same,survival,[2],2.92 (inactive)
same,inhibition,[3],-2% (inactive)
same,fluorescence ratio (interference),[4],1 (inactive)
same,outcome,[11],inactive
same,luciferase signal,[12],44 AU (inactive)
Cc1cc(C)c(/C=C2\C(=O)Nc3ccccc32)[nH]1,period change,[1],0.375 h (inactive)
same,inhibition,[3],6% (inactive)
same,fluorescence ratio (interference),[4],1 (inactive)
same,outcome,[6],inactive
same,outcome,[9],inactive
same,outcome,[11],inactive
Cc1ccc(=O)n(-c2ccccc2)c1,period change,[1],-0.085 h (inactive)
same,inhibition,[3],-4% (inactive)
same,fluorescence ratio (interference),[4],1 (inactive)
same,outcome,[11],inactive
COCC(=O)O[C@]1(CCN(C)CCCc2nc3ccccc3[nH]2)CCc2cc(F)ccc2[C@@H]1C(C)C,period change,[1],-0.16 h (inactive)
same,inhibition,[3],-2% (inactive)
same,fluorescence ratio (interference),[4],1 (inactive)
same,outcome,[11],inactive
CC1(CN2CCC(n3c(=O)[nH]c4ccccc43)CC2)OCc2ccccc2-n2cccc21 (stereo not drawn),outcome,[5],inactive
same,outcome,[8],inactive
same,SSMD,[10],2.84
same,cell count,[10],7080
same,plate-normalised HSF1 focus index,[10],1.16 (inactive)

# From PubChem BioAssay
